Out of some 62,000 compounds screened, about 100 (0.16%) were called active.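 The calls were made as follows: active = inhibition above 20% in each of the two 10-compound mixture wells holding the compound; inactive = the rest.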 Many of the other results were omitted from the sample, so actives are more common in it than they were.
target: Complement C1s subcomponent (Homo sapiens) (UniProt P09871); assay: complement C1s protease inhibitors, primary screen, biochemical, 10-compound mixtures (AID 538); details: purified C1s, fluorogenic AMC substrate, pooled mixtures; screened at 5 µM (by protocol);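 also: 0% = enzyme wells lacking compound mixture and 100% = no-enzyme blank wells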
Sequence (P09871 16-437 limits assumed): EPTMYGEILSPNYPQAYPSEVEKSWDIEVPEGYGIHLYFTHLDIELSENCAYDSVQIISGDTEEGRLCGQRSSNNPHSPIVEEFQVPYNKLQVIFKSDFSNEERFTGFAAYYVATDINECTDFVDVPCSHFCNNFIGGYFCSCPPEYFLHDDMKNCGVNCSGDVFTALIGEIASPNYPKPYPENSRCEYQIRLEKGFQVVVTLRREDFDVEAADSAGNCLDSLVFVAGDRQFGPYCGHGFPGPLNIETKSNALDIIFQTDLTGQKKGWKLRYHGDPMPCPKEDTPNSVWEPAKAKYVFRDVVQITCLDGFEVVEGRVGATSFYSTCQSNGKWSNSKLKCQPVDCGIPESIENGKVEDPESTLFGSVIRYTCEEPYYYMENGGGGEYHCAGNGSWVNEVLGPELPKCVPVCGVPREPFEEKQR
Sequence (P09871 438-688 limits assumed): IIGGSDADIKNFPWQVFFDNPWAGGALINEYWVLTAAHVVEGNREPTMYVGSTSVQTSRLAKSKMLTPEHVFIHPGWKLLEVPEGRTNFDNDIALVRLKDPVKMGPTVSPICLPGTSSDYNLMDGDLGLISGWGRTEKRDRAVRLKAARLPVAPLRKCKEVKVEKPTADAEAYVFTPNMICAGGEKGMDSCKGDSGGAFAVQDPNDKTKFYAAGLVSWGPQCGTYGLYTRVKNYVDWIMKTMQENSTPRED

Row | Structure (SMILES) | mean inhibition % of two 10-compound mixtures (stronger effect = higher value)
1 | CCn1c(-c2cc(OC)ccc2OC)csc1=Nc1c(C)n(C)n(-c2ccccc2)c1=O | 11.4% (inactive)
2 | Cc1nc(C)c(C(=O)Nc2ccc(C)c(F)c2)o1 | 4.8% (inactive)
3 | Cc1ccc2c(c1)NCC(C(=O)NC1CCC(C)CC1)O2 (configuration not stated) | -7.38% (inactive)
4 | CC(C)OC(=O)c1cc(NC(=O)C2C3CCC(O3)C2C(=O)O)cc(C(=O)OC(C)C)c1 (configuration not stated) | -14.5% (inactive)
5 | O=C(C1=C(O)C(=O)N(Cc2ccccc2)C1c1cccnc1)c1ccco1 (configuration not stated) | 3.85% (inactive)
6 | COc1cccc(C(=O)Nc2c3c(nn2-c2cccc(C)c2C)CS(=O)(=O)C3)c1OC | -0.81% (inactive)
7 | O=C1CC(c2ccccc2)CC(O)=C1C=NCCN1CCOCC1 (configuration not stated) | 17.3% (inactive)
8 | O=C(O)c1cc(S(=O)(=O)N2CCCCCC2)c(Cl)cc1Cl | -41% (inactive)
9 | Cc1c(C(=O)Nc2ccccc2Cl)oc2ccc(S(=O)(=O)N3CCC4(CC3)OCCO4)cc12 | -4.62% (inactive)
10 | CCN(Cc1ccncc1)C(=O)c1cccc(S(=O)(=O)N2CCOCC2)c1 | 2.16% (inactive)
11 | Cc1ccccc1C(=O)NCCN=C1NS(=O)(=O)c2ccccc21 | -24.8% (inactive)
12 | C=CCn1c(SCc2csc(C)n2)nc2scc(-c3ccc(C)o3)c2c1=O | -5.96% (inactive)
13 | Cc1cccc(N2CCN(S(=O)(=O)c3ccc4c(c3)c(=O)n(C)c(=O)n4C)CC2C)c1 (configuration not stated) | 12.1% (inactive)
14 | CC(CN1CCCCC1)OC(=O)c1ccccc1Cl (configuration not stated) | 2.23% (inactive)
15 | CC1CN(Cc2nc3c(c(=O)n(C)c(=O)n3C)n2Cc2cccc(Cl)c2)CC(C)O1 (configuration not stated) | -18.5% (inactive)
16 | COC(=O)Cn1c(=NC(=O)CSCC(=O)Nc2cc(C)on2)sc2ccccc21 | 5.49% (inactive)
17 | CS(=O)(=O)N(C(=O)NC(=O)NC1CCS(=O)(=O)C1)C1CCCCC1 (configuration not stated) | -74.3% (inactive)
18 | COc1cccc(-c2nnc(NC(=O)c3ccc(S(=O)(=O)N(CC(C)C)CC(C)C)cc3)o2)c1 | 14% (inactive)
19 | CC(=O)N1CCN(C(=O)c2cccc(S(=O)(=O)Nc3ccc(C)cc3)c2)CC1 | 66.7% (active)
20 | O=S(=O)(/C=C/c1ccccc1)NCCc1ccccn1 | -2.77% (inactive)
21 | CCCC(=O)Nc1ccc(C(=O)NCCCn2ccnc2)cc1 | 14.7% (inactive)
22 | Cc1nnc(C)n1/N=C/c1ccc(C(C)C)cc1 | 5.96% (inactive)
23 | COc1ccc(-n2c(SCC(=O)Nc3ccc4c(c3)OCO4)nnc2C(C)N2CCCCC2)cc1 (configuration not stated) | -12.3% (inactive)
24 | COC(=O)COc1ccc2oc(=O)cc(C)c2c1 | 10.3% (inactive)
25 | COc1ccc(C)cc1-n1nnnc1SCC(=O)c1cc(C)n(Cc2ccco2)c1C | 11.7% (inactive)

Row | Structure (SMILES) | mean inhibition % of two 10-compound mixtures (stronger effect = higher value)
26 | CCOc1ccc(S(=O)(=O)N(CC(=O)O)c2ccccc2)cc1 | -11.4% (inactive)
27 | CCCn1c(=NC(C)=O)c(C(=O)OCC)cc2c(=O)n3ccccc3nc21 | -168% (inactive)
28 | O=C(CS(=O)(=O)c1cn(Cc2cccc(F)c2)c2ccccc12)N1CCCCC1 | -0.735% (inactive)
29 | C#CC(C)(C)NC(=O)CSc1nc2c(c(=O)n(C)c(=O)n2C)n1CCCC | 1.95% (inactive)
30 | CC1(C)CC(=O)C=C(NCc2ccncc2)C1 | -4.76% (inactive)
31 | C#CCN1C(=O)C(O)(CC(=O)c2cc(OC)ccc2OC)c2ccccc21 (configuration not stated) | 11.6% (inactive)
32 | Cn1c(/C(C#N)=C2/CCCCCN2)nc2ccccc21 | -6.22% (inactive)
33 | O=C(O)COc1nsnc1N1CCOCC1 | -1.36% (inactive)
34 | CC(=O)c1c(C)[nH]c(C(=O)NCCCN2CCCC2)c1C | 13.1% (inactive)
35 | CCN(c1ccccc1)S(=O)(=O)c1cccc(C(=O)O)c1 | -13.8% (inactive)
36 | CC(C)n1c(NCc2c[nH]c3ccccc23)nc2ccccc21 | -7.58% (inactive)
37 | C=CCn1c(SCn2nnc3ccccc3c2=O)nnc1-c1ccc(Cl)cc1 | 9.21% (inactive)
38 | COc1cccc(N2C(=O)CC(N3CCN(S(=O)(=O)c4ccccc4)CC3)C2=O)c1 (configuration not stated) | -26.5% (inactive)
39 | Cc1ccc(S(=O)(=O)NCC(=O)OCC(=O)N2CCc3ccccc32)cc1 | 5.33% (inactive)
40 | CCOC(=O)CN(C(=O)CN1CCOCC1)c1ccc(Br)cc1 | 1.94% (inactive)
41 | CCCC1C(c2ccccc2)C(C#N)(C#N)C2(C#N)CC1(N)NC2=O (configuration not stated) | 13.4% (inactive)
42 | CC(C)(C)NC(=O)C(c1ccco1)N(Cc1ccc2c(c1)OCO2)C(=O)Cn1nnc2ccccc21 (configuration not stated) | 22% (active)
43 | O=S(=O)(NCCOc1cccc2cccnc12)c1ccc(F)cc1 | 8.29% (inactive)
44 | CC(NC(=O)c1cc(-c2ccccc2)on1)c1ccccc1 (configuration not stated) | -25.3% (inactive)
45 | O=C1CC(c2cccc(Br)c2)C2=C(CCCC2=O)N1 (configuration not stated) | 17.2% (inactive)
46 | CCC(=O)Nc1cccc(NC(=O)CSc2nnnn2C2CCCC2)c1 | 2.81% (inactive)
47 | CCCOC(=O)C1=C(C)NC2=C(C(=O)C(C(=O)OC)C(C)C2)C1c1ccc(N(C)C)cc1 (configuration not stated) | -5.72% (inactive)
48 | Nc1nc(SCCOc2ccccc2)n[nH]1 | 2.17% (inactive)
49 | N#Cc1ccccc1-n1c(N)c(C(=O)N2CCCC2)sc1=S | -0.195% (inactive)
50 | CCn1ncc(C2=NOC(C(=O)Nc3ccccc3C(=O)OC)C2)c1C (configuration not stated) | 1.96% (inactive)

Row | Structure (SMILES) | mean inhibition % of two 10-compound mixtures (stronger effect = higher value)
51 | COC(=O)C(C)Sc1ccc2nnc(-c3cccc(F)c3)n2n1 (configuration not stated) | -5.87% (inactive)
52 | COc1ccc(N2C(=O)CN=C2Nc2cccc(C)c2C)cc1OC | 13.9% (inactive)
53 | CCOc1ccc(Cn2nnc(C(=O)NCc3ccccc3)c2N)cc1 | -16.1% (inactive)
54 | c1cc(-c2nn[nH]n2)ccc1CN1CCCCC1 | 14.2% (inactive)
55 | COCc1nc2ccccc2n1Cc1ccccc1Br | -10.1% (inactive)
56 | CCOC(=O)C(CCOc1cccc(CC)c1)C(=O)OCC | -10.1% (inactive)
57 | O=C1NC2(CCCCC2)N=C1c1ccccc1 | 2.35% (inactive)
58 | O=C(CSc1nc2cc3c(cc2c(=O)n1CCC1=CCCCC1)OCO3)NCc1ccco1 | 2.65% (inactive)
59 | Cc1ccc(Cn2nnc3c(=O)n(CC(=O)N4CCCCC4)cnc32)cc1 | -35.5% (inactive)
60 | O=C(C(Cc1ccccc1)n1cccc1)N1CCN(C2CCCCC2)CC1 (configuration not stated) | 11.2% (inactive)
61 | COCCCNC(=O)COc1cc(C)c(Cl)c(C)c1 | -0.425% (inactive)
62 | O=C(Cn1cnc2c(cnn2-c2ccccc2)c1=O)NCc1ccccc1 | 4.69% (inactive)
63 | CCCCSc1nnc(-c2ccc(NC(=O)CC)cc2)n1C | 10.2% (inactive)
64 | Cc1occc1C(=O)N1CCCc2ccccc21 | -1.12% (inactive)
65 | COC(=O)C(C)n1cnc2c(nnn2-c2cccc(Cl)c2)c1=O (configuration not stated) | -40.6% (inactive)
66 | CC(=O)Oc1cccc(N2C(=O)CC(Nc3ccc(N4CCOCC4)cc3)C2=O)c1 (configuration not stated) | 6.64% (inactive)
67 | COc1ccccc1-c1cc(C(=O)NCCCn2ccnc2)no1 | 9.65% (inactive)
68 | Oc1ccc(Cl)cc1/C=N/c1nc2ccccc2[nH]1 | 5.15% (inactive)
69 | Cc1ccccc1CSc1nnc(Cn2c(=O)sc3ccccc32)n1C | 4.08% (inactive)
70 | CCNc1nc(SCCOc2ccccc2)nc(N(C)C)n1 | 3.09% (inactive)
71 | CN1CCN(C(=O)c2ccc(NS(=O)(=O)c3ccccc3)cc2)CC1 | 9.96% (inactive)
72 | COc1ccc(S(=O)(=O)Nc2c(C)n(C)n(-c3ccccc3)c2=O)cc1 | -40.7% (inactive)
73 | Cc1ccc(C2CC(=O)NC(SCC(=O)OCc3ccccc3)=C2C#N)o1 (configuration not stated) | -61.3% (inactive)
74 | COc1cc2c(cc1OC)C(c1ccncc1)CC(=O)N2 (configuration not stated) | -11.7% (inactive)
75 | O=C(Nc1ccc(Cl)cn1)Nc1cccs1 | 7.83% (inactive)

Row | Structure (SMILES) | mean inhibition % of two 10-compound mixtures (stronger effect = higher value)
76 | Cc1nc(Nc2ccc3c(c2)OCCO3)c2nnn(Cc3ccccc3Cl)c2n1 | -7.66% (inactive)
77 | CN1CCCc2cc(C#N)c(=O)[nH]c21 | -74.4% (inactive)
78 | O=C(CN1CCN(c2ccccn2)CC1)NCc1cccs1 | -12.2% (inactive)
79 | O=C(OC1CCOC1=O)c1ccc(-c2nc3ccccc3s2)s1 (configuration not stated) | 3.37% (inactive)
80 | COc1ccc(S(=O)(=O)N(C)CC(=O)Nc2ccc3c(c2)OCCO3)cc1OC | 3.88% (inactive)
81 | Cn1c(=O)c2[nH]c(NCC3CCCO3)nc2n(-c2ccccc2)c1=O (configuration not stated) | 64.6% (active)
82 | Cc1ccccc1-c1ccc(Nc2ccc(C(=O)N3CCOCC3)cc2)nn1 | 16% (inactive)
83 | CC1(C)CC(=O)C(C=NCCC2=CCCCC2)=C(O)C1 | -0.72% (inactive)
84 | COc1c(Br)cc2c(C)c(C(=O)N3CCOCC3)oc2c1Br | 2.58% (inactive)
85 | N#Cc1cccc(CSc2nnc(CCCO)n2-c2ccccc2)c1 | -5.26% (inactive)
86 | O=C(O)C1CC(=O)N(Cc2cccnc2)C1 (configuration not stated) | 5.36% (inactive)
87 | CCCCn1c(SCC(=O)NCC2CCCO2)nc2ccc(N3CCOCC3)cc2c1=O (configuration not stated) | -11% (inactive)
88 | CCOC(=O)C1C(=O)OC2(CCCC2)C1C(=O)OCC (configuration not stated) | 0.585% (inactive)
89 | COCCNC(=O)C(c1ccc(C)o1)N(Cc1ccccc1)C(=O)Cn1nnc2ccccc21 (configuration not stated) | -0.43% (inactive)
90 | COC(=O)c1ccccc1NC(=O)CSc1ccccn1 | -21.1% (inactive)
91 | CC(C)C(NC(=O)c1cccc(S(=O)(=O)N2CCOCC2)c1)C(=O)NCCc1ccccn1 (configuration not stated) | -12.8% (inactive)
92 | COc1ccccc1N(C(=O)Cn1nnc2ccccc21)C(C(=O)NCc1ccco1)c1ccc(C)o1 (configuration not stated) | 8.72% (inactive)
93 | C=C(C)COc1ccc(-c2n[nH]c(C)c2-c2ccccc2OC)c(O)c1 | 15.7% (inactive)
94 | Cc1nc(C)c(C(=O)Nc2cccc(C)c2C)o1 | 22% (active)
95 | CC1CCN(C(=O)Cn2cc(C(=O)c3ccco3)c3ccccc32)CC1 | -1.29% (inactive)
96 | CCCC(C(=O)N1CCOCC1)N1C(=O)C2C3C=CC(C3)C2C1=O (configuration not stated) | -8.34% (inactive)
97 | Cc1ccc(-c2nc(COC(=O)c3c(C)noc3C)cs2)cc1 | 3.81% (inactive)

From PubChem BioAssay AID538 (PCMD, 2006)
